Only a selection was taken, and hits are over-represented in it overall.
Pf Dd2 inh: Plasmodium falciparum Dd2 growth inhibition. P. falciparum Dd2 growth, SYBR Green, 72 h. Potency, µM (top dose mostly 28.9 µM), for inactives: top-dose activity, negative = inhibition, most hits filed as inhibitors. actives 4.3% (n = 120,000); active = well fitted inhibition curve with a large enough effect;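 also: plate controls were DMSO vehicle for no effect and reference drug for full effect; nearly all actives have a fitted effect of over 65% in size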
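Readout: SYBR Green fluorescence, 485 nm excitation, 535 nm emission, after ~16 h lysis at 37C. Before that, Dd2-infected red cells (2.5% hematocrit) grew 72 h with compound, 29 uM top final concentration.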
Active calls of the source: *; i = inactive; [ ] = remark or other dose. Potency is read from the fitted curve at half-maximal effect.

SMILES	Pf Dd2 inh
COc1ccccc1NC(=O)COc1cccc(-c2nnc3n2CCCC3)c1	0.63µM*
CCOC(=O)C1(Cc2ccccc2C)CCCN(C(=O)c2csc(C)n2)C1 (stereo not drawn)	-3%
COC[C@@H]1[C@H](C(=O)NCc2cc(F)cc(F)c2)CCC(=O)N1C	-1%
Clc1ccc(CCNc2ncncn2)c(Cl)c1	-9%
Cn1nc(-c2nncn2CC2CC2)c2c1CCN(C(=O)c1n[nH]c(=O)c3ccccc13)C2	2%
COc1ccc(C(=O)N2CC(c3nc(CCOCC4CC4)no3)C2)c(OC)n1	-14%
Cc1ccccc1Nc1nc(-c2cccc(Cl)c2)c2c(n1)-c1ccccc1OC2	-5%
O=C(NCc1cccnc1)c1nc(-c2ccc(F)cc2)c2ccccn12	-20%
Cn1c(=O)c2c(SCC(=O)N3CCc4ccccc43)nc(-c3ccccc3Cl)nc2n(C)c1=O	30%
O=C1CC(c2ccccc2)N(Cc2ccncc2)CCCN(C(=O)c2cc3ccccc3[nH]2)CCN1 (stereo not drawn)	3.5µM*
O=C(NCc1cccs1)c1nc(-c2cccnc2)c2cnccn12	11µM*
CCOC(=O)c1c(S(=O)(=O)N2CCCC(C(=O)N3CCN(c4cccc(C)c4C)CC3)C2)c(C)n(C)c1C (stereo not drawn)	1.1µM*
O=C(Cc1ccccn1)N1CCC(c2nn(-c3ccccc3)c(=O)[nH]2)CC1	i
COC(=O)c1ccccc1NC(=O)CCn1c(=O)c2cccn2c2cccnc21	8%
CCc1ccc(C(=O)c2cn(CC(=O)Nc3cc(OC)ccc3OC)c3ccc(C)cc3c2=O)cc1	10µM*
COC[C@H]1C[C@@H](NC(=O)c2c(-c3ccccc3)noc2C)[C@H](O)[C@@H]1O	27%[44.1 µM]
CCOc1ccccc1N1CCN(S(=O)(=O)c2ccc(C3CCCCC3)cc2)CC1	37%
CN1CC2(CCCN(Cc3cc(F)ccc3-n3cccn3)C2)OC1=O (stereo not drawn)	-7%
CCC(CC)n1ncc(C)c1NC(=O)CC(c1ccccc1)c1ccco1 (stereo not drawn)	4%
COc1cccc(CNC(=O)[C@@H]2C[C@@H](O)CN2C2CCN(C(=O)c3ccc4c(c3)OCO4)CC2)c1	i
COc1cccc(C(=O)N2CCC(N3C[C@H](O)C[C@H]3C(=O)N3CC=C(c4ccccc4)CC3)CC2)c1	0.89µM*
O=C(NCc1ccc(Cl)cc1)C(=O)NCC(c1ccco1)S(=O)(=O)c1cccs1 (stereo not drawn)	i
CCC(Sc1nc2cc(OC)c(OC)cc2c2nc(-c3ccccc3)nn12)C(=O)Nc1cccc(C)c1 (stereo not drawn)	-3%
CS(=O)(=O)N1CC[C@@H]2C(=O)NCCCCCCN(Cc3ccncc3)[C@@H]2C1	-6%
Cc1ccc(-c2nc(C)c(CCNC(=O)c3ccccc3Br)s2)cc1	-11%
SMILES	Pf Dd2 inh
CCOC(=O)c1cnc2ccc(C)cc2c1NCCc1ccc(OC)c(OC)c1	8.9µM*
COCCc1nncn1C1CCN(C(=O)c2ccc(Br)o2)CC1	-19%
COc1ccc(-c2nc3c(c(SCc4cc(C)ccc4C)n2)Cc2c(CO)cnc(C)c2O3)cc1	-8%
CCOc1ccc(N(c2nc(-c3ccc(OC)c(OC)c3)no2)c2nc(-c3ccc(OC)c(OC)c3)no2)cc1	-2%
Cc1ccc2nc(N3CCC(C(=O)N4CCN(c5cccc(C)c5C)CC4)CC3)[nH]c2c1	-7%
CCCSC1=NC2(CCN(C(=O)NC3CCCCC3)CC2)N=C1c1ccccc1	i
CCC(C(=O)Nc1cccc(-c2cn3cccnc3n2)c1)c1ccccc1 (stereo not drawn)	-10%
COc1ccc(-c2cc(C(=O)N3CCOCC3)c3c(C4CCCN4)nn(C)c3n2)cc1 (stereo not drawn)	-26%
Cn1cc(CN2CCN(C(=O)Cc3ccccc3)CC2)ccc1=O	0%
NCC1CCN(C(=O)c2cnc(C34CC5CC(CC(C5)C3)C4)[nH]c2=O)C1 (stereo not drawn)	-25%
Cc1cc(C)cc(C(=O)N2CCCC3(C2)NC(=O)N(Cc2cccc(Cl)c2)C3=O)c1 (stereo not drawn)	2%
COc1ccccc1NC(=O)N1CCc2cc(OC)c(OC)cc2C1CNC(=O)c1ccco1 (stereo not drawn)	7.1µM*
CCOC(=O)C[C@@H]1C[C@@H](C(C)C)[C@H](CNC(=O)c2cccnc2)C=C1C	i
CC1=C(c2ccc(C)cc2)S(=O)(=O)N(Cc2ccc(C(=O)Nc3ccc(F)cc3C)cc2)C1=O	25%
COc1ccc(-c2nc(C(C)C)nc3c2CCN(C(=O)c2ccccc2Cl)CC3)cc1	10µM*
COCc1noc([C@@H]2CN(Cc3cccc(F)c3)C[C@H]2COC)n1	17%
CCCCOc1ccccc1C1CC(=O)Nc2ccc3ccccc3c21 (stereo not drawn)	14µM*
Cc1ccc(CNC(=O)C2CCN(S(=O)(=O)N3CCC(C)CC3)CC2)cc1	2%
CS(=O)(=O)N1CCc2ccc(S(=O)(=O)NCC3CCCO3)cc2C1 (stereo not drawn)	2%
CCOC(=O)c1[nH]c(C)c(CCC(=O)NCc2ccccc2)c1C	1%
COc1ccc(-c2nc(C)c(CCNC(=O)Cc3ccc(F)cc3)s2)cc1OC	6%
CCOC(=O)c1c(NC(=O)c2ccccc2C)sc2c1CCCC2	2%
O=C1NC2(CCN(C(=O)c3ccccc3F)C2)N=C1c1ccccn1 (stereo not drawn)	9%[44.1 µM]
Cn1cnc([S+](=O)([O-])N2CC3ON=C(C(=O)O)C3C2)c1 (stereo not drawn)	18%[44.1 µM]
O=C(NCc1cccs1)c1nc(-c2ccc(F)cc2)c2cnccn12	4µM*
SMILES	Pf Dd2 inh
Cc1ccc(OCc2nc(C3CCN(C(=O)Cn4ccnc4)C3)no2)cc1 (stereo not drawn)	-11%
CC(=O)c1ccc(NC(=O)c2ccc(-c3nc(CSc4ccccc4)c(C)o3)cc2)cc1	-24%
COc1ccc(CNc2oc(/C=C/c3cccc(OC)c3)nc2C#N)cc1	i
Cc1sc(NC(=O)C(C)C)c(C(=O)N2CCc3c(nc[nH]c3=O)C2)c1C	-4%
CCN1CC(CN(C)Cc2nc(Cc3cccc(F)c3)no2)CC1=O (stereo not drawn)	3%
O=[N+]([O-])c1ccccc1CN1C[C@H](O)C[C@H]1c1nc(Cc2ccc(F)cc2Cl)no1	i
CCNc1ncnc2sc3c(c12)CCN(Cc1ccc[nH]1)C3	1µM*
CN(C)C(=O)c1ccc(OC2CCN(C(=O)c3cccc(Cl)c3)CC2)nc1	19%
CC(C)CNc1ccc2c(n1)C(C)(C(=O)NC1CC1)CN(Cc1ccccc1)C2 (stereo not drawn)	-19%[44.1 µM]
CC(C)CCN1CCOc2cc(C(=O)Nc3ccccc3)ccc2C1	-14%[44.1 µM]
CCCCN1C(=O)c2[nH]nc(-c3ccccc3O)c2C1c1ccc(OCc2ccccc2)cc1 (stereo not drawn)	1.4µM*
Cc1ccc(-c2cn3c(n2)CO[C@@H](CNCc2ccc(S(C)(=O)=O)cc2)C3)cc1	i
COc1ccc(Cl)cc1NC(=O)Cn1c(-c2ccc(F)cc2)nc(C)c(CCO)c1=O	14µM*
COc1cccc([S+](=O)([O-])N2CCC3(CC2)CC(=O)c2ccccc2O3)c1	i

Compound activity as filed in PubChem BioAssay.
